Test results reported in PubChem BioAssay AID493035 (The Scripps Research Institute Molecular Screening Center, 2011).
Among all 2,000 compounds or so, about 45 (2%) were called active. The sample as a whole holds a higher share of actives than the screen did. Unmarked numbers belong to inactive results.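 Rule for the calls: active = inhibition above the mean of all tested compounds plus 3 SD (cut at about 49% in these data); inactive = the rest.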

target: Perilipin-5 (Homo sapiens) + 1-acylglycerol-3-phosphate O-acyltransferase ABHD5 (Homo sapiens) (UniProt Q00G26+Q8WTS1); test: blockers of ABHD5 binding to perilipin-5 – cell lysate, split luciferase complementation, luminescence, NIH validation set, pilot screen (AID 493035);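 note: 0% = DMSO only wells while the 100% control is not stated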; conditions: split G. princeps luciferase complementation, lysates, 4 h, at 7.9 µM, active compounds read high
Sequence (Q00G26 whole entry, looked up): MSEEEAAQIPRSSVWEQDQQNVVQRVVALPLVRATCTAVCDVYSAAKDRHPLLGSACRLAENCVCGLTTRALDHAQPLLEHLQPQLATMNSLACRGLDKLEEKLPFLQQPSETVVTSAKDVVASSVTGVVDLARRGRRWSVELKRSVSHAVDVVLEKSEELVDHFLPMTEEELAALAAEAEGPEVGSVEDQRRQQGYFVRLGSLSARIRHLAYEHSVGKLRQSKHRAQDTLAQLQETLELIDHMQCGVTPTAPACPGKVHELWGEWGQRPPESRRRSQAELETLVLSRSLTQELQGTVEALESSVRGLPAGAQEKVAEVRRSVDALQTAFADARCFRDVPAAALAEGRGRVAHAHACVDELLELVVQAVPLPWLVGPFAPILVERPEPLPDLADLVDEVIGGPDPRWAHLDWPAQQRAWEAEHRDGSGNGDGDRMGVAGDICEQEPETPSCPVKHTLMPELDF
Sequence (Q8WTS1 whole entry, looked up): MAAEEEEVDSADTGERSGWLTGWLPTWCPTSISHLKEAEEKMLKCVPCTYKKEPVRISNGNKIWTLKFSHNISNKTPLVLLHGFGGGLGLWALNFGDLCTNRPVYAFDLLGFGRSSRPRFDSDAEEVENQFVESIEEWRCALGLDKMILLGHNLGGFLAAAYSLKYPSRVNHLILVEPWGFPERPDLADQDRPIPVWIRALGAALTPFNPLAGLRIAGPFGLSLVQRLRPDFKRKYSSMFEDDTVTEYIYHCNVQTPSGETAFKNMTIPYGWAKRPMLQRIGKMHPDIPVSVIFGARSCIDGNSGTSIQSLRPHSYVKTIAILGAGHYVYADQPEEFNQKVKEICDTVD

Compound | inhibition
COc1ccccc1CN1CCCCC1c1cccnc1 (stereo not given) | -4.35%
CC(Cc1ccccc1)NCC(=O)Nc1cc(N(C)C)nc2ccccc12 (stereo not given) | 2.7%
C[C@]12CC[C@@H](O)C[C@@H]1CC[C@@H]1[C@@H]2CC[C@]2(C)C(=O)CC[C@@H]12 | -8.46%
C[C@H]1CCC/C=C/C2C[C@H](O)CC2[C@H](O)/C=C/C(=O)O1 (stereo not given in full) | -14.2%
CCN1CC2(COC(=O)c3ccccc3N)CCC(OC)C34C5CC6C(OC)CC(O)(C5C6OC)C(O)(C(OC)C23)C14 (stereo not given) | 0.04%
O=c1c2ccccc2[se]n1-c1ccccc1 | 95.1% (active)
CC[C@]12C=CCN3CCC4(c5cc(Br)c(OC)cc5N(C)C4[C@@](O)(C(=O)OC)[C@@H]1OC(C)=O)C32 (stereo not given in full) | -5.38%
C[C@H]1CCCC(=O)CCCCCc2cc(O)cc(O)c2C(=O)O1 | 6.49%
C[C@]12CC[C@@H](O)C[C@@H]1CC[C@@H]1[C@@H]2CC[C@]2(C)[C@@H](O)CC[C@@H]12 | -3.26%
C[N+]1(C)C2CCC1CC(OC(=O)C(CO)c1ccccc1)C2 (stereo not given) | -3.97%
CC[C@@H](CO)NC(=O)[C@@H]1C=C2c3cccc4c3c(cn4C)C[C@H]2N(C)C1 | 1.19%
CC12CN3CC(c4ccccc4)(CN(C1)C31CCCCC1)C2=O | -2.32%
Cc1ccc(-n2c(C)cc(/C=C3/C(=O)NC(=O)N(C)C3=O)c2C)cc1 | 33.2%
Cc1cc2c(C(C)C)c(O)c(O)c(C=O)c2c(O)c1-c1c(C)cc2c(C(C)C)c(O)c(O)c(C=O)c2c1O | 50.7% (active)
S=C1NCCN1 | -0.74%
NCC1(c2ccc3c(c2)OCCO3)CCCC1 | -7.35%
CCN(CC)CCOC(=O)C(O)(c1ccccc1)c1ccccc1 | 0.42%
O=C1C=Cc2ccccc2C1=O | 59.1% (active)

Compound | inhibition
O=c1c2ccccc2nc(/C=C/c2ccc3c(c2)OCO3)n1-c1ccccc1 | 2.37%
COc1cc(/C=C2\C(=O)NC(=O)N(c3ccccc3)C2=O)c([N+](=O)[O-])cc1OC | 63.5% (active)
C[N+](C)(C)Cc1ccccc1 | -2.04%
CCOC(=O)C(C)Oc1cc(C)cc2oc(=O)c3c(c12)CCCC3 (stereo not given) | 6.91%
COc1ccc(OC)c([C@@H](O)[C@H](C)NC(C)(C)C)c1 | 2.3%
Cc1nc2ccccc2c(=O)n1-c1ccc(C(=O)O)cc1 | 7.89%
Cc1ccsc1C(=O)C1CCCN(Cc2cc3ccccc3o2)C1 (stereo not given) | -2.51%
Cc1ccc(/C=C2/C(=O)NC(=O)N(C)C2=O)cc1 | 7.85%
COc1ccc2c(c1)CC1(CN2C)C(=O)NC(=O)N(CCc2ccccc2)C1=O (stereo not given) | 3.64%
CC12CN3CC(C)(CN(C1)C31CCOCC1)C2=O | -15.3%
CC12CCC3C(CC=C4CC(O)CCC43C)C1C/C(=C\c1cccc(F)c1)C2=O (stereo not given) | -0.83%
O=C1C(=O)c2ccccc2-c2ccccc21 | 69.8% (active)
Clc1ccc(COC(Cn2ccnc2)c2ccc(Cl)cc2Cl)c(Cl)c1 (stereo not given) | 4.9%
CCOc1ccc(N2C(=O)NC(=O)/C(=C\c3cc(OC)c(OC)cc3[N+](=O)[O-])C2=O)cc1 | 66.2% (active)
COc1ccc(-c2nc3ccccc3c(=O)o2)cc1 | -1.16%
CCOC(=O)c1cc2c(cn1)[nH]c1ccccc12 | -11.3%
COP(=S)(OC)SCN1C(=O)c2ccccc2C1=O | 93.3% (active)
